According to PubChem BioAssay (NCATS):
Calls of active or inactive are those of the source. Calls follow the shape of the dose curve; as a rule, active = well fitted curve in the direction sought with a large enough effect; inconclusive = small, poorly fitted or top-dose-only effect, or effect the other way, or another doubt; inactive = no such curve, though single readings can be large or run the other way.

Test: Inducers of the Endoplasmic Reticulum Stress Response (ERSR) in human glioma: Validation (AID 504836); also: 0% is about no effect
Details: human glioma cells, ER stress response reporter; series mostly up to 38.3 µM; activation: at the top concentration
Excerpt: Primary protein unfolding takes place for many diseases, including diabetes and hypoxia, , and triggers a reaction in the cells called ER stress response (ERSR). ). ERSR is designed as a repair mechanism, but ultimately leads to cell death via apoptosis if conditions triggering protein unfolding persist (1). The molecular clue to ERSR activation is the enhancement of the expression of key molecular chaperones, including the glucose regulated protein (GRP) 78. GRP78 is the main sensor for protein folding and the main actuator of the ERSR.
In a collaboration between the Southern Research Institute and the NIH Chemical Genomics Center, a cell based screen was developed that reliably uses GRP78 as a sensor to identify small molecules as inducers of ERSR. In resting conditions, GRP78 binds proteins and acts as a natural repressor. Once unfolded proteins are present in the ER, GRP78 releases some of the repressors and binds to the unfolded proteins. The release of the repressors executes the ERSR program. Using a human glioma cell line in a miniaturized, luminescent format, a high-throughput screen was developed to identify actuators of the ERSR.
(1) Soboloff, J. and S. A. Berger (2002). "Sustained ER Ca2+ depletion suppresses protein synthesis and induces activation-enhanced cell death in mast cells." J Biol Chem 277(16): 13812-20.
NIH Chemical Genomics Center [NCGC]
NIH Molecular Libraries Probe Centers Network [MLPCN]
Assay Submitter (PI): Maurizio Grimaldi, Southern Research Institute
Stable transfected human glioma cell line, U87-MG, are dispensed at density 1000 cells/well into Greiner white solid bottom 1536-well assay plates. Compounds are transferred via Kalypsys pin tool equipped with 1536-pin array (10nl slotted pins, V&P Scientific, San Diego, CA). The assay plates will be incubated for 16 hours and developed by adding appropriate quantities of the Promega Bright Glo reagent. The plates will be incubated at room temperature for 10 minutes prior to being transferred into a ViewLux high-throughput CCD imager (PerkinElmer), wherein end-point measurements of luminescence are acquired.

SMILES	activation	outcome
CC(C)(C)NCC(O)c1ccccc1Cl (stereo not given)	1.48% (inactive)	
NCCCCCC(=O)O	-1.03% (inactive)	
CCn1nc(C(=O)O)c(=O)c2cc3c(cc21)OCO3	-3.52% (inactive)	
Nc1ncnc2c1ncn2[C@@H]1O[C@H](CO)[C@@H](O)[C@H]1O	-1.57% (inactive)	
CCN(Cc1ccncc1)C(=O)C(CO)c1ccccc1 (stereo not given)	5.03% (inactive)	
C=C(C)[C@H]1CN[C@H](C(=O)O)[C@H]1CC(=O)O	0.701% (inactive)	
FC(F)(F)c1ccccc1-n1ccnc1	-5.84% (inactive)	
C=CC(N)CCC(=O)O (stereo not given)	-3.31% (inactive)	
CN1CCN(CC(=O)N2c3ccccc3C(=O)Nc3cccnc32)CC1	0.906% (inactive)	
CCn1cc(C(=O)O)c(=O)c2cc(F)c(N3CCNC(C)C3)c(F)c21 (stereo not given)	-0.628% (inactive)	
CCOC(=O)[C@H](CCc1ccccc1)N[C@@H](C)C(=O)N1[C@H](C(=O)O)C[C@H]2CCCC[C@@H]21	-0.187% (inactive)	
O=c1[nH]c(=O)n([C@H]2C[C@H](O)[C@@H](CO)O2)cc1Br	-4.26% (inactive)	
O=c1c(-c2ccc(O)cc2)coc2cc(O)cc(O)c12	-10.6% (inactive)	
CC(NC(C)(C)C)C(=O)c1cccc(Cl)c1 (stereo not given)	-0.814% (inactive)	
O=P1(N(CCCl)CCCl)NCCCO1 (stereo not given)	-3.45% (inactive)	
NCCS(=O)(=O)O	-1.34% (inactive)	
CN(C)C(=O)Oc1ccc[n+](C)c1	-4.55% (inactive)	
COc1ccc2c(c1OC)C(=O)O[C@H]2[C@@H]1c2cc3c(cc2CCN1C)OCO3	-1.89% (inactive)	
CC(=O)Oc1cc(C(C)C)c(OCCN(C)C)cc1C	-2.7% (inactive)	
CC(=O)OC(C)C[N+](C)(C)C (stereo not given)	-1.78% (inactive)	

SMILES	activation	outcome
CCN1CCC[C@H]1CNC(=O)c1cc(S(N)(=O)=O)ccc1OC	-3.06% (inactive)	
Nc1ccn([C@@H]2O[C@H](CO)[C@@H](O)C2O)c(=O)n1 (stereo not given in full)	-4.08% (inactive)	
NC(=O)c1ncn([C@@H]2O[C@H](CO)[C@@H](O)[C@H]2O)c1O	-1.2% (inactive)	
CCN1CCCC1CNC(=O)c1cc(S(=O)(=O)CC)c(N)cc1OC (stereo not given)	-3.25% (inactive)	
Cc1nc2c([nH]1)c(=O)n(C)c(=O)n2Cc1ccco1	0.44% (inactive)	
CC(C)N(CCC(C(N)=O)(c1ccccc1)c1ccccn1)C(C)C (stereo not given)		inactive
CN=C(NC#N)NCCSCc1nc[nH]c1C	-3.47% (inactive)	
COC(=O)[C@@H]1[C@H]2C[C@H]3c4[nH]c5ccccc5c4CCN3C[C@@H]2CC[C@@H]1O	-3.44% (inactive)	
O=C(O)CCCc1ccc(N(CCCl)CCCl)cc1	-4.47% (inactive)	
NCCCNCCSP(=O)(O)O	1.55% (inactive)	
CCCCC/C=C\C/C=C\C/C=C\C/C=C\CCCC(=O)NCC(=O)O	-3.42% (inactive)	
Nc1cc(=O)[nH]c(N)n1	0.0828% (inactive)	
CCN(CC)C(C)CN1c2ccccc2Sc2ccccc21 (stereo not given)	-2.1% (inactive)	
Cc1scc2c1N(C(=O)CN1CCN(C)CC1)c1ccccc1NC2=O	-0.791% (inactive)	
CC(CCc1ccccc1)NCC(O)c1ccc(O)c(C(N)=O)c1 (stereo not given)	-1.24% (inactive)	
CNCC(O)c1ccc(O)c(O)c1 (stereo not given)	-3.67% (inactive)	
Clc1cccc(Cl)c1NC1=NCCN1	-1.88% (inactive)	
COc1ccc2cc([C@H](C)C(=O)O)ccc2c1	-4.06% (inactive)	
NC/C=C/C(=O)O	4.31% (inactive)	
CN1C(C(=O)Nc2ccccn2)=C(O)c2ccccc2S1(=O)=O	-0.518% (inactive)	
